Measured values published in the antibiotic and cytotoxicity screens of Wong et al. (2023).
About 3,300 (8.5%) of roughly 39,000 compounds were called active. This is one part of a sample in which actives are shown more often than they occur.

Each compound was assayed on HepG2 (assay: cytotoxicity call (relative viability < 0.9)). Settings: 10 µM.
In the case of `O=C(C1=C[C@H](c2coc3ccccc3c2=O)C[C@H](OCCCCO)O1)N1CCOCCOCCOCCOCC1`, the cytotoxicity call is reported as “inactive”.
`C[C@H](CO)N1C[C@H](C)[C@H](CN(C)Cc2ccc(C(F)(F)F)cc2)OCCCC[C@H](C)Oc2ccc(NC(=O)Nc3ccc4c(c3)OCO4)cc2C1=O` was tested, and the cytotoxicity call was “inactive”.
In the case of `C[C@@H]1CN([C@H](C)CO)C(=O)c2cccc(NC(=O)Nc3ccc(F)cc3)c2O[C@H]1CN(C)Cc1ccc(Cl)c(Cl)c1`, the cytotoxicity call is reported as “inactive”.
In the case of `C[C@H]1CN([C@@H](C)CO)C(=O)c2cc(NC(=O)c3ccncc3)ccc2O[C@H]1CN(C)Cc1ccc(-c2ccccc2)cc1`, the cytotoxicity call is reported as “inactive”.
`O=C(NCCCN1CCOCC1)C(=O)NC1CC1` was tested, and the cytotoxicity call was “inactive”.
For `C[C@H](CO)N1C[C@H](C)[C@@H](CN(C)C(=O)C2CCOCC2)Oc2cc(C#Cc3ccncc3)ccc2S1(=O)=O`, the cytotoxicity call was “inactive”.
`Cc1ccc(S(=O)(=O)N(C)C[C@@H]2OCCCC[C@@H](C)Oc3ccc(NC(=O)C4CCCCC4)cc3C(=O)N([C@H](C)CO)C[C@@H]2C)cc1` was tested, and the cytotoxicity call was “inactive”.
For `COc1cccc([C@@H](NC(=O)C2CCN(Cc3ccc(Oc4ccccc4)cc3)CC2)c2ccccn2)c1`, the cytotoxicity call was “inactive”.
`C[C@@H]1CCCCO[C@@H](CN(C)C(=O)Nc2ccccc2)[C@@H](C)CN([C@@H](C)CO)C(=O)c2cc(NC(=O)CCC(F)(F)F)ccc2O1` was tested, and the cytotoxicity call was “inactive”.
In the case of `CCC(=O)N[C@@H]1CC[C@@H](CC(=O)OC)O[C@H]1CO`, the cytotoxicity call is reported as “inactive”.
`CC(C)NC(=O)Nc1ccc2c(c1)C(=O)N([C@H](C)CO)C[C@H](C)[C@@H](CN(C)S(=O)(=O)c1cn(C)cn1)OCCCC[C@H](C)O2` was tested, and the cytotoxicity call was “inactive”.
For `C[C@H]1CN([C@@H](C)CO)C(=O)c2cc(NS(=O)(=O)c3ccc(F)cc3)ccc2O[C@H]1CN(C)C(=O)Nc1cccc2ccccc12`, the cytotoxicity call was “inactive”.
`COc1ccc(S(=O)(=O)Nc2cccc3c2O[C@H](CN(C)C(=O)Nc2c(C)noc2C)[C@@H](C)CN([C@H](C)CO)C3=O)cc1` was tested, and the cytotoxicity call was “active”.
For `CC(C)NC(=O)Nc1ccc2c(c1)C(=O)N([C@H](C)CO)C[C@@H](C)[C@@H](CN(C)C(=O)Nc1ccc3c(c1)OCO3)O2`, the cytotoxicity call was “inactive”.
`Fc1ccc(Nc2ncnc3sc(-c4ccccc4)cc23)cc1` was tested, and the cytotoxicity call was “inactive”.
In the case of `C[C@H](CO)N1C[C@H](C)[C@@H](CN(C)S(C)(=O)=O)Oc2c(NC(=O)CCCCCC(=O)Nc3ccccc3N)cccc2C1=O`, the cytotoxicity call is reported as “inactive”.
In the case of `C[C@H]1CN([C@@H](C)CO)C(=O)c2cccc(NC(=O)CCCCCC(=O)Nc3ccccc3N)c2O[C@@H]1CN(C)S(=O)(=O)c1cn(C)cn1`, the cytotoxicity call is reported as “inactive”.
In the case of `COc1cccc(-c2ccc3c(c2)O[C@@H](CN(C)C(=O)C2CC2)[C@@H](C)CN([C@H](C)CO)S3(=O)=O)c1`, the cytotoxicity call is reported as “inactive”.
For `C=C(C)C1CCC2(C(=O)O)CCC3(C)C(CCC4C5(C)CCC(O)C(C)(C)C5CCC43C)C12` (stereo unspecified), the cytotoxicity call was “inactive”.
For `COc1ccc(NC(=O)Nc2ccc3c(c2)C(=O)N([C@H](C)CO)C[C@@H](C)[C@@H](CN(C)C(=O)Nc2cccc4ccccc24)O3)cc1`, the cytotoxicity call was “inactive”.
In the case of `O=C(C[C@@H]1CC[C@@H]2[C@H](COC[C@H](O)CN2C(=O)Nc2ccc(Cl)cc2)O1)NC1Cc2ccccc2C1`, the cytotoxicity call is reported as “inactive”.
For `C[C@@H]1CN([C@@H](C)CO)C(=O)c2cc(NC(=O)Nc3cccc4ccccc34)ccc2O[C@H]1CN(C)Cc1ccc(-c2ccccc2)cc1`, the cytotoxicity call was “inactive”.
In the case of `CCOC(=O)c1cccc([C@@H]2CC(=O)N(C(=O)OCc3ccccc3)[C@@H]2C(=O)Nc2cccc3cccnc23)c1`, the cytotoxicity call is reported as “inactive”.
For `C[C@H]1CN([C@@H](C)CO)C(=O)c2cccc(NC(=O)c3ccncc3)c2O[C@@H]1CN(C)Cc1ccc(-c2ccccc2)cc1`, the cytotoxicity call was “inactive”.
With `CCOC(=O)c1cc2c(c(-c3ccccc3)n1)[C@@H](CCO[Si](C)(C)C(C)(C)C)N(S(=O)(=O)C(C)(C)C)C2` the cytotoxicity call was “inactive”.
In the case of `Cc1ccc(S(=O)(=O)N2C[C@H](O)COC[C@H]3O[C@H](CC(=O)N4CCc5ccccc5C4)CC[C@@H]32)cc1`, the cytotoxicity call is reported as “inactive”.
In the case of `C[C@@H]1CN([C@@H](C)CO)C(=O)c2cc(NC(=O)c3ccccc3)ccc2O[C@@H](C)CCCCO[C@H]1CN(C)Cc1ccncc1`, the cytotoxicity call is reported as “inactive”.
For `O=C(O)CN1C(=O)c2cccc3cccc(c23)C1=O`, the cytotoxicity call was “inactive”.
`C[C@@H]1CN([C@H](C)CO)C(=O)c2cc(NC(=O)Nc3cccc4ccccc34)ccc2O[C@H]1CN(C)Cc1ccc(C(=O)Nc2ccccc2N)cc1` was tested, and the cytotoxicity call was “inactive”.
In the case of `C[C@@H]1CN([C@H](C)CO)C(=O)c2cc(NC(=O)C3CC3)ccc2O[C@H]1CN(C)Cc1ccc(-c2ccccc2)cc1`, the cytotoxicity call is reported as “inactive”.
`C[C@@H]1CN([C@@H](C)CO)C(=O)c2cccc(NS(=O)(=O)c3cn(C)cn3)c2O[C@@H]1CN(C)S(=O)(=O)c1ccc(F)cc1` was tested, and the cytotoxicity call was “inactive”.
For `O=C(Cc1ccc(-c2ccccc2)cc1)Nc1c(C(=O)Nc2ccc3c(c2)OCCO3)oc2ccccc12`, the cytotoxicity call was “inactive”.
In the case of `Cc1ccc(S(=O)(=O)Nc2ccc3c(c2)C(=O)N([C@@H](C)CO)C[C@@H](C)[C@@H](CN(C)Cc2ccc(C(=O)O)cc2)OCCCC[C@@H](C)O3)cc1`, the cytotoxicity call is reported as “inactive”.
In the case of `N#CC(=Cc1ccc(O)c(O)c1)C(N)=O`, the cytotoxicity call is reported as “inactive”.
In the case of `Cc1noc(C)c1S(=O)(=O)Nc1ccc2c(c1)C(=O)N([C@H](C)CO)C[C@H](C)[C@H](CN(C)S(=O)(=O)c1ccccc1)O2`, the cytotoxicity call is reported as “inactive”.
For `COc1ccc(S(=O)(=O)Nc2ccc3c(c2)C(=O)N([C@@H](C)CO)C[C@@H](C)[C@H](CN(C)S(=O)(=O)c2ccc(Cl)cc2)OCCCC[C@@H](C)O3)cc1`, the cytotoxicity call was “inactive”.
In the case of `C[C@@H]1CN([C@H](C)CO)C(=O)c2cccc(NC(=O)c3nc4ccccc4s3)c2O[C@@H]1CN(C)Cc1ccc(Oc2ccccc2)cc1`, the cytotoxicity call is reported as “inactive”.
In the case of `C[C@H]1CN([C@@H](C)CO)C(=O)Cc2cc(NC(=O)Nc3ccc(F)cc3)ccc2O[C@@H]1CN(C)Cc1ccc(Cl)c(Cl)c1`, the cytotoxicity call is reported as “active”.
In the case of `C[C@@H]1CCCCO[C@@H](CN(C)C(=O)CCCN(C)C)[C@@H](C)CN([C@H](C)CO)C(=O)c2cc(N(C)C)ccc2O1`, the cytotoxicity call is reported as “inactive”.
With `O=C(C[C@H]1C[C@@H]2c3cc(NS(=O)(=O)c4ccc(F)cc4)ccc3O[C@@H]2[C@@H](CO)O1)NCc1ccc(Oc2ccccc2)cc1` the cytotoxicity call was “active”.
With `C[C@H]1CN([C@@H](C)CO)C(=O)c2cc(C3=CCCC3)cnc2O[C@H]1CN(C)C(=O)c1ccc2c(c1)OCO2` the cytotoxicity call was “active”.
`C[C@H]1CCCCO[C@@H](CN(C)S(=O)(=O)c2ccccc2)[C@@H](C)CN([C@@H](C)CO)C(=O)c2cc(NC(=O)Nc3ccc(C(F)(F)F)cc3)ccc2O1` was tested, and the cytotoxicity call was “active”.
In the case of `C[C@@H]1CN([C@H](C)CO)C(=O)c2cc(NC(=O)Nc3ccc(F)cc3)ccc2O[C@H]1CN(C)CC1CCCCC1`, the cytotoxicity call is reported as “inactive”.
In the case of `COC(=O)C1=C(C)NC(C)=C(C(=O)OCCCN2CCC(c3ccccc3)(c3ccccc3)CC2)[C@@H]1c1cccc([N+](=O)[O-])c1`, the cytotoxicity call is reported as “active”.
With `C[C@@H]1CN([C@H](C)CO)C(=O)Cc2cc(NC(=O)NC3CCCCC3)ccc2O[C@H]1CN(C)Cc1ccc(Oc2ccccc2)cc1` the cytotoxicity call was “inactive”.
For `COc1ccccc1NC(=O)N(C)C[C@H]1Oc2ncc(C#CCN(C)C)cc2C(=O)N([C@H](C)CO)C[C@H]1C`, the cytotoxicity call was “inactive”.
`C[C@@H]1CCCCO[C@H](CN(C)Cc2ccccc2)[C@H](C)CN([C@H](C)CO)C(=O)c2cc(NC(=O)Nc3ccccc3)ccc2O1` was tested, and the cytotoxicity call was “inactive”.
For `COc1ccc2cc1Oc1ccc(cc1)C[C@H]1c3c(cc4c(c3Oc3cc5c(cc3OC)CCN(C)[C@@H]5C2)OCO4)CCN1C`, the cytotoxicity call was “inactive”.
With `COc1ccc(C#Cc2ccc3c(c2)[C@]2(C(=O)N3)[C@H](c3ccccc3OCCO)N3[C@H](c4ccccc4)[C@H](c4ccccc4)OC(=O)[C@H]3[C@@H]2C(=O)NC[C@H](O)c2ccccc2)cc1` the cytotoxicity call was “active”.
For `COc1ccc2c3c([nH]c2c1)[C@H](CO)N(Cc1ccc(cc1)Cl)C[C@]13CCN(CC1)Cc1ccccc1`, the cytotoxicity call was “active”.
For `CC(C)NCC(O)c1ccc(NS(C)(=O)=O)cc1.Cl` (stereo unspecified), the cytotoxicity call was “inactive”.
With `NCc1ccc(S(=O)(=O)O)cc1` the cytotoxicity call was “inactive”.
With `C[C@@H]1CN([C@@H](C)CO)C(=O)c2cc(NC(=O)CCN3CCOCC3)ccc2O[C@@H]1CN(C)Cc1ccccc1` the cytotoxicity call was “inactive”.
`C[C@H](NC(=O)c1c(N)nn2cccnc12)c1cc2cccc(C#Cc3cnn(C)c3)c2c(=O)n1-c1ccccc1` was tested, and the cytotoxicity call was “active”.
For `COc1ccc([C@@H](O)[C@@H](CCO)OC)cc1O`, the cytotoxicity call was “inactive”.
`Cc1ccc(Nc2nc(-c3ccc(C)cc3)c(C)s2)cc1` was tested, and the cytotoxicity call was “inactive”.
`C[C@@H]1CN([C@@H](C)CO)C(=O)c2cc(NC(=O)CCCN(C)C)ccc2O[C@H]1CN(C)S(=O)(=O)c1cccs1` was tested, and the cytotoxicity call was “inactive”.
With `C[C@@H]1CN([C@@H](C)CO)C(=O)Cc2cc(NC(=O)NC3CCCCC3)ccc2O[C@H]1CN(C)Cc1ccc(Oc2ccccc2)cc1` the cytotoxicity call was “inactive”.
`C[C@@H]1CN([C@H](C)CO)C(=O)c2cc(NC(=O)Nc3ccc(C(F)(F)F)cc3)ccc2O[C@@H]1CN(C)Cc1ccc(C(=O)O)cc1` was tested, and the cytotoxicity call was “inactive”.
`C[C@@H]1CN([C@H](C)CO)C(=O)c2cc(NC(=O)Nc3ccccc3)ccc2O[C@@H]1CN(C)CC1CCCCC1` was tested, and the cytotoxicity call was “inactive”.
For `C[C@H]1CN([C@@H](C)CO)C(=O)Cc2cc(NC(=O)C3CCCCC3)ccc2O[C@H]1CN(C)Cc1ccc(C(F)(F)F)cc1`, the cytotoxicity call was “inactive”.
With `COc1ccc(S(=O)(=O)N(C)C[C@H]2Oc3ccc(NS(=O)(=O)c4cccs4)cc3C(=O)N([C@H](C)CO)C[C@@H]2C)cc1` the cytotoxicity call was “inactive”.
`C[C@H](CO)N1C[C@H](C)[C@H](CN(C)S(=O)(=O)c2ccc(F)cc2)Oc2cc(C#Cc3ccc(F)cc3)ccc2S1(=O)=O` was tested, and the cytotoxicity call was “inactive”.
For `C[C@H](CO)N1C[C@H](C)[C@@H](CN(C)S(=O)(=O)c2cn(C)cn2)Oc2ccc(NC(=O)Nc3ccccc3)cc2CC1=O`, the cytotoxicity call was “inactive”.
